Reference: PubChem BioAssay (NCI)
The panel holds about 79,000 compounds, 15% with a hit somewhere; the sample as a whole holds those more often. Active and inactive are the calls of the source. Rule as the data show it: active = growth inhibition above about 70%; inactive = the rest. Where a SMILES comes first, the peptide text is derived from it. [ ]: non-standard residue; d: D form. Abu = CC[CH](N)C(=O)O

Legend:
[1] = NCI Yeast Anticancer Drug Screen. Data for the rad50 strain (AID 155);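 also: 0% = growth of vehicle-only cultures of the same strain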; details: S. cerevisiae rad50 strain growth inhibition; at 50.0 µM; stronger effect = higher value
Procedure, shortened: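 DNA repair mutant yeast, compound exposure, growth read-out; inhibition is taken relative to vehicle.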

[2] = NCI Yeast Anticancer Drug Screen. Data for the mec2-1 strain (AID 157); details: S. cerevisiae mec2-1 strain, at 50.0 µM, stronger effect = higher value
Procedure, shortened: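 Mutant yeast (mec2-1) grown with compound; growth inhibition relative to vehicle control reported.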

[3] = NCI Yeast Anticancer Drug Screen. Data for the sgs1 mgt1 strain (AID 161);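 also: 0% = growth of cultures given vehicle only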; details: S. cerevisiae sgs1 mgt1 strain, at 50.0 µM, stronger effect = higher value
Procedure, shortened: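 This yeast growth screen uses a strain with defined DNA-repair lesions; compound-treated growth is compared with vehicle-treated growth.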

[4] = NCI Yeast Anticancer Drug Screen. Data for the cln2 rad14 strain (AID 165);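 also: 0% = growth equal to vehicle treated cultures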; details: S. cerevisiae cln2 rad14 strain, at 50.0 µM, stronger effect = higher value
Procedure, shortened: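 Readout is yeast growth inhibition versus vehicle-treated controls, using a strain with cln2 and rad14 alterations exposed to compound.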

[5] = NCI Yeast Anticancer Drug Screen. Data for the bub3 strain (AID 167); details: S. cerevisiae bub3 mutant strain, at 50.0 µM, stronger effect = higher value
Procedure, shortened: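 In this screen, a yeast mutant lacking normal mitotic checkpoint function is challenged with compound. Relative growth versus vehicle gives the inhibition value.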

[6] = NCI Yeast Anticancer Drug Screen. Data for the mlh1 rad18 strain (AID 175); details: S. cerevisiae mlh1 rad18 strain growth inhibition; at 50.0 µM; stronger effect = higher value
Procedure, shortened: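 Genetically defined yeast (DNA repair-deficient) exposed to compounds; growth inhibition determined relative to vehicle.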

Measured: growth inhibition

C[C@]12CCC(=O)C(O)=C1CCC2=O
inactive: [1] 2.6% | [2] -7.35% | [3] -5.3% | [4] -14.9% | [5] 3.8% | [6] 4.5%

O=C1C2C3CCC(C3)C2C(=O)C2C3CCC(C3)C12 (stereo unspecified)
inactive: [1] -1.6% | [2] -12.7% | [3] -9.95% | [4] -8.45% | [5] 8.75% | [6] 6.65%

O=C1CSC(c2c[nH]c3ccccc23)N1c1cccc([N+](=O)[O-])c1 (stereo unspecified)
inactive: [1] -61.2% | [2] -39.5% | [3] -59.9% | [4] -0.7% | [5] -59% | [6] -39%

O=S1(=O)CS(=O)(=O)OCCCCO1
inactive: [1] 10.2% | [2] -5.75% | [3] 4.9% | [4] 13.3% | [5] -9.05% | [6] 7.85%

c1ccc(-c2sc(-c3ccccc3)c3c2C2CCC3C2)cc1
inactive: [1] -12.4% | [2] 6.05% | [3] 14% | [4] 29% | [5] 40.6% | [6] -0.05%

CC(C)n1cnc2c(=O)[nH]c(=O)[nH]c21
inactive: [1] -9.55% | [2] -4.55% | [3] 9.25% | [4] -39.8% | [5] -5.2% | [6] 2.9%

CCC1(C(=O)O)NC(=O)NC1=O (stereo unspecified)
inactive: [1] -2.55% | [2] -11.6% | [3] -12.3% | [4] -8.95% | [5] 4.5% | [6] -4.25%

CC1(c2ccccc2)OCC(c2ccccc2)O1 (stereo unspecified)
inactive: [1] -9.2% | [2] -23.2% | [3] -7% | [4] -22% | [5] 12.7% | [6] 10.3%

COc1ccc(NC(=O)CC/C(CC(=O)c2ccco2)=N/Nc2ccc([N+](=O)[O-])cc2[N+](=O)[O-])cc1
inactive: [1] 21.4% | [2] -6.8% | [3] -0.05% | [4] 3.1% | [5] 22.1% | [6] 2.95%

CN(C)Cc1cc(C(=O)O)ccc1O
inactive: [1] 10.1% | [2] 13.1% | [3] 9.45% | [4] -29% | [5] 2.85% | [6] -0.75%

Cc1ccc(C2(C(=O)O)CC2)cc1
inactive: [1] -3.2% | [2] -25.7% | [3] 12.3% | [4] 21.4% | [5] -13.8% | [6] 5.15%

Cn1c(=O)c2c(ncn2CCNC(c2ccccc2)c2ccc(Br)cc2)n(C)c1=O (stereo unspecified)
inactive: [1] 4.55% | [2] 1.55% | [3] 11.3% | [4] -35.3% | [5] 24.1% | [6] 13.6%

COc1cc(-c2ccc(N=C=O)c(OC)c2)ccc1N=C=O
inactive: [1] -4% | [2] -27.4% | [3] 9.8% | [4] -5.7% | [5] 29.9% | [6] -8.15%

CCOC1C(Br)Cn2c(=O)c3cc4ccccc4cc3c(=O)n2C1C (stereo unspecified)
inactive: [1] 61.2% | [2] 8.15% | [3] 21.6% | [4] 44.3% | [5] 33.6% | [6] 33.2%

COc1cc(C(=O)NC2CCc3cc(OC)c(OC)c(OC)c3-c3ccc(OC)c(=O)cc32)cc(OC)c1OC (stereo unspecified)
inactive: [1] 26.4% | [2] -9.65% | [3] 3% | [4] 12.2% | [5] 0.05% | [6] 5.35%

c1ccc(C2=C(c3ccccc3)C2c2ccccc2)cc1
inactive: [1] 10.8% | [2] -8.95% | [3] -4.5% | [4] -21.1% | [5] -2.15% | [6] 7.15%

CNS(=O)(=O)c1ccc(Cl)cc1
inactive: [1] 29.9% | [2] 11.7% | [3] 13.9% | [4] 13.3% | [5] 5.9% | [6] 20.1%

CO[Si](C)(OC)c1ccccc1
inactive: [1] -0.6% | [2] -23.8% | [3] -32.1% | [4] 13.2% | [5] -25.8% | [6] 2.75%

[O-][N+]1(CC[N+]2([O-])CCCCC2)CCCCC1
inactive: [1] -16.8% | [2] -4.9% | [3] 1.7% | [4] -37.3% | [5] -0.65% | [6] 15.8%

O=C(O)C1Nc2ccccc2NC1=O (stereo unspecified)
inactive: [1] 3.55% | [2] -3.15% | [3] -5.5% | [4] -47% | [5] -4.35% | [6] 3.3%

c1ccc(C(NC2=NCCO2)C2CC2)cc1 (stereo unspecified)
inactive: [1] -12.8% | [2] -18.4% | [3] -9.1% | [4] 23.3% | [5] -9.55% | [6] -54.9%

CCc1ccccc1NC(=O)C1=C(C)NC(C)=C(C(=O)Nc2ccccc2CC)C1c1ccc(NC(C)=O)cc1
inactive: [1] -11.1% | [2] 19.8% | [3] 3.25% | [4] 13.6% | [5] 11.4% | [6] -4.25%

COc1ccc(C2=C(Cl)c3cc(OC)c(OC)cc3C2=O)cc1OC
inactive: [1] 0.75% | [2] -7.1% | [3] -7.05% | [4] -18.9% | [5] -9.85% | [6] 2.4%

CCC(N)C(=O)NC(C(N)=O)C(C)C (stereo unspecified) (H-[Abu]-Val-NH2; configuration not given here)
inactive: [1] 11.1% | [2] -9.75% | [3] -1.55% | [4] -42.4% | [5] -4.7% | [6] 13.2%

C#CCOC(=O)c1ccccc1O
inactive: [1] 15.2% | [2] 2.8% | [3] 17.4% | [4] 13.4% | [5] 16.9% | [6] 12.2%

O=C(O)C(O)C(O)C(O)C(O)C(O)CO.[NH-]C1CCCCC1[NH-].[Pt+2] (stereo unspecified)
inactive: [1] -18.3% | [2] 4.4% | [3] -30.4% | [4] 7.4% | [5] 6.15% | [6] -49.5%

COc1ccc(C(=O)CC2=Nc3nnc(CCCCCCCc4nnc5n4C(=O)C(CC(=O)c4ccc(OC)cc4)=N5)n3C2=O)cc1
inactive: [1] -5.95% | [2] -1.9% | [3] -16.4% | [4] 18.9% | [5] 0.1% | [6] -24.1%

CNC1=C(Sc2ccc(C)cc2)C(=O)c2ccccc2C1=O
inactive: [1] -4.9% | [2] 1.8% | [3] 5.4% | [4] -0.45% | [5] -9.05% | [6] -8.7%

O=c1ccc2c([nH]1)CCCC2
inactive: [1] -8.25% | [2] -8.25% | [3] -30.9% | [4] 1.35% | [5] -9.15% | [6] 0.55%

OC(CBr)c1cc(-c2ccc(Cl)cc2)nc2c(-c3ccccc3)cccc12 (stereo unspecified)
inactive: [1] -3% | [2] 3.85% | [3] -4.05% | [4] -25.4% | [5] 2.35% | [6] 28.7%

CCCCCCNC(=O)C1=C(C)NC(C)=C(C(=O)NCCCCCC)C1
inactive: [1] 4.9% | [2] 1.35% | [3] -6.4% | [4] -24.9% | [5] 6.8% | [6] -42.2%

O=C(OC(c1ccccc1)c1ccccc1)c1ccccc1C(=O)c1ccccc1
inactive: [1] -18.6% | [2] -15.1% | [3] -21% | [4] -16.6% | [5] -3.25% | [6] -36.1%

Cc1[nH]c2ccc(-c3ccccc3)cc2c1CC(=O)OC(C)C
active: [1] 97% | [2] 98.5% | [3] 98.2% | [4] 97.8% | [5] 98.2% | [6] 98%

COC(=O)c1cc2cccn2cn1
inactive: [1] -5.9% | [2] -11.3% | [3] -13.2% | [4] -27.4% | [5] -27.9% | [6] -8.85%

CCOC(=O)n1cccc(C)c1=N
inactive: [1] -10.1% | [2] 13.7% | [3] 18.9% | [4] -17.2% | [5] -8.85% | [6] 27.1%

CCOC(=O)c1cc(C)nc(Cl)c1C#N
inactive: [1] 6.3% | [2] 12.8% | [3] 7.9% | [4] 13.7% | [5] 21.1% | [6] 12.4%

CC(=O)Oc1cc2c(cc1OC(C)=O)C(=O)c1cc3c(cc1C2=O)OCO3
inactive: [1] -31.7% | [2] -10.9% | [3] -1.3% | [4] -17.2% | [5] -6.5% | [6] -12%

C1CSCCSCSCCS1
inactive: [1] 32.1% | [2] 11.8% | [3] 17.8% | [4] 30.7% | [5] 42.4% | [6] 17.8%

CCc1nc2ccccc2cc1C
inactive: [1] 5.5% | [2] -4.55% | [3] 3.5% | [4] -19.6% | [5] 1.1% | [6] 2.6%

CCC1C(C)C=CN1c1nc(N)nc(NS(=O)(=O)c2cc(C)c(Cl)cc2S)n1 (stereo unspecified)
inactive: [1] -18.2% | [2] 2.5% | [3] 17.7% | [4] -1.9% | [5] 4.3% | [6] 12.2%

Cc1cc(C)c(N)c(C(=O)O)c1
inactive: [1] -46.5% | [2] -34.6% | [3] -39.8% | [4] -16.1% | [5] -47% | [6] -15.9%
